# Laboratory results reported in PubChem BioAssay AID652065 (The Scripps Research Institute Molecular Screening Center, 2013).
# About 3,000 (70%) of roughly 4,300 compounds were called active. So high a share suggests a set chosen from earlier hits. Only a sample is shown. Unmarked numbers belong to inactive results.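 The calls were made as follows: active = inhibition above a per-plate cutoff, the mean inhibition of sample wells plus 3 SD (cut at about 35% in these data); inactive = the rest.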
# Assay: small molecules binding CAG repeat RNA – biochemical, fluorescence, confirmation (AID 652065);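 also: loss of TO-PRO-1 fluorescence as compound displaces dye from 1x1 AA loop RNA; 0% = DMSO only wells and 100% = 100 µM mitoxantrone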
# Conditions: r(CAG) RNA repeat, TO-PRO-1 dye displacement fluorescence; at 3 µM; stronger effect = higher value
row,Structure (SMILES),inhibition
1,O=C1NC(=O)N(c2ccccc2)C(=O)/C1=C/c1ccc([N+](=O)[O-])s1,61.7% (active)
2,COc1cccc(N2C(=O)NC(=O)/C(=C\c3ccc([N+](=O)[O-])s3)C2=O)c1,48% (active)
3,CC/C(=N\NC(=O)c1ccccc1O)c1c(O)n(Cc2ccccc2)c(=O)[nH]c1=O,75.3% (active)
4,O=C1NC(=O)N(Cc2ccco2)C(=O)/C1=C\c1ccc(-c2ccc(F)cc2)o1,20.4%
5,COc1ccc2c(c1)[C@@]13CCCCC1[C@@H](C2)NCC3 (some centres not stated),-0.72%
6,COc1ccc(N2C(=O)/C(=C/c3ccco3)C(=O)NC2=S)cc1,87% (active)
7,O=C1CC(=O)N(Cc2ccccc2)C(=O)N1CCCCCCN1C(=O)CC(=O)N(Cc2ccccc2)C1=O,54.7% (active)
